Data from PubChem BioAssay (EPA / NIEHS).
Records with an inconclusive call do not appear. Activity calls are given as the source filed them. How the source made its calls, unless noted: active means hit-call score of the fitted dose curve at least 0.9, where 1 is the maximum; inconclusive means response in the unintended direction; inactive means score below 0.9.

How the values were obtained:
[1] = TOX21_p53_BLA_p2_viability: Viability Assessment in the Tox21 HCT-116 p53 Agonism Beta-lactamase Assay, Phase 2 (AID 2283591);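 further: compound exposure lasted 16 h at 37 °C; actives lower the ATP signal meaning cytotoxicity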
How it was run: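 HCT-116 p53-bla cells (4000/well) rested 5 h at 37C, then received compounds in DMSO (217-fold dilution) for 16 h at 37C, 5% CO2. After the CCF4 read, CellTiter-Glo was added; ATP luminescence was read after 30 min at room temperature.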

[2] = target: Cellular tumor antigen p53 (Homo sapiens) (UniProt P04637); experiment: TOX21_p53_BLA_p2_ratio: Tox21 HCT-116 p53 Agonism Beta-lactamase Assay, Ratio, Phase 2 (AID 2283592)
How it was run: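 In this cell-based reporter format, HCT116 cells were dosed with chemicals delivered from DMSO by 217-fold dilution and incubated 16 h at 37C. Emission at 460 and 530 nm after 2 h CCF4-AM loading provided the ratio, fitted upward versus DMSO.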

[3] = TOX21_p53_BLA_p3_viability: Viability Assessment in the Tox21 HCT-116 p53 Agonism Beta-lactamase Assay, Phase 3 (AID 2283593);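 further: cells exposed to compound for 16 h before reading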
How it was run: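 HCT-116 cells (4000/well) rested 5 h at 37C, then got DMSO compounds by pin tool (217-fold dilution) for 16 h at 37C, 5% CO2. After the bla read, CellTiter-Glo was added and luminescence read at 30 min, room temperature.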

[4] = target: Cellular tumor antigen p53 (Homo sapiens) (UniProt P04637); experiment: TOX21_p53_BLA_p3_ratio: Tox21 HCT-116 p53 Agonism Beta-lactamase Assay, Ratio, Phase 3 (AID 2283596)
How it was run: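 HCT116 p53-bla cells (4000/well) given compound in DMSO (217-fold dilution) after 5 h, incubated 16 h at 37C. CCF4-AM substrate 2 h at room temperature; 460/530 nm emission ratio, gain fitted against DMSO.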

[5] = TOX21_p53_BLA_p5_viability: Viability Assessment in the Tox21 HCT-116 p53 Agonism Beta-lactamase Assay, Phase 5 (AID 2283600)
How it was run: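 Compounds, pinned from DMSO at 217-fold dilution, were left on the cells for 16 h. The viability endpoint was ATP content measured by CellTiter-Glo luminescence, where falling signal reflects cytotoxicity.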

[6] = target: Cellular tumor antigen p53 (Homo sapiens) (UniProt P04637); experiment: TOX21_p53_BLA_p4_ratio: Tox21 HCT-116 p53 Agonism Beta-lactamase Assay, Ratio, Phase 4 (AID 2283601)
How it was run: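 HCT116 cells carrying an inducible beta-lactamase reporter were plated at 4000 cells/well, rested 5 h, then exposed to compounds in DMSO (217-fold dilution) for 16 h at 37C. CCF4-AM substrate was loaded 2 h at room temperature; 460/530 nm emission ratio scored gain-of-signal versus DMSO.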

[7] = CCTE_Harrill_HTTr_Viability_MCF7: CCTE's 6-hour Cell Viability Assessment for the High-Throughput Transcriptomics (HTTr) Platform, in MCF-7 cells cultured in DMEM + 10% fetal bovine serum, Harrill Lab (AID 2284010; active means hit-call score of the fitted dose curve at least 0.9, where 1 is the maximum; inactive means score below 0.9)
How it was run: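 Membrane integrity was scored by high-content imaging of propidium iodide dye exclusion after a 6 h exposure across an eight-point dilution series. Data were fitted bidirectionally relative to DMSO as negative control and baseline.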

[8] = target: Cellular tumor antigen p53 (Homo sapiens) (UniProt P04637); experiment: TOX21_p53_BLA_p5_ratio: Tox21 HCT-116 p53 Agonism Beta-lactamase Assay, Ratio, Phase 5 (AID 2283599)
How it was run: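 HCT-116 cells carrying a p53-inducible beta-lactamase reporter were seeded at 4000 cells/well and dosed after 5 h with compound in DMSO (217-fold dilution). After 16 h at 37C, CCF4-AM substrate was added for 2 h, and the 460/530 nm emission ratio was scored as gain-of-signal versus DMSO.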

[9] = target: Thyroid hormone receptor alpha (Rattus norvegicus) + Thyroid hormone receptor beta (Rattus norvegicus) (UniProt P18113+P63059); experiment: TOX21_TR_LUC_GH3_Antagonist_Followup: Tox21 GH3 Thyroid Hormone Receptor Antagonism Luciferase Follow-Up Assay (AID 2283942)
How it was run: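 Rat pituitary GH3 cells with a TRα/TRβ-driven luciferase reporter, 5 h attachment, then 15 concentrations (92 uM to 5nM final) plus 1.0 nM T3 agonist, 24 h at 37C/5% CO2. ONE-Glo luminescence; signal change fitted against DMSO baseline.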

[10] = target: THRA (gene 7067) (UniProt P10827); experiment: TOX21_TRA_COA_Antagonist_Followup_ratio: Tox21 Thyroid Hormone Receptor alpha Antagonism through Coactivator Recruitment Follow-Up Assay, Ratio (AID 2283953)
How it was run: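 This follow-up to the GH3 luciferase screen checks specificity in a cell-free format. It measures SRC-2 coactivator peptide binding to TRα LBD by TR-FRET and scores loss of ratio signal relative to DMSO.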

[11] = target: THRB (gene 7068) (UniProt P10828); experiment: TOX21_TRB_BLA_Antagonist_Followup_ratio: Tox21 Thyroid Hormone Receptor beta Antagonism Beta-lactamase (BLA) Follow-Up Assay, Ratio (AID 2283958)
How it was run: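 GAL4-DBD/human TRβ-LBD fusion in GeneBLAzer UAS-bla HEK293T cells, 3,000 cells/well in phenol red-free DMEM with 2% charcoal-stripped FBS; compounds at 11 concentrations in triplicate, 18 h at 37C. CCF4-AM substrate 2 h, 460:530 nm ratio relative to DMSO.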

[12] = target: THRB (gene 7068) (UniProt P10828); experiment: TOX21_TRB_COA_Antagonist_Followup_ratio: Tox21 Thyroid Hormone Receptor beta Antagonism through Coactivator Recruitment Follow-Up Assay, Ratio (AID 2283967)
How it was run: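 Cell-free TR-FRET coactivator recruitment with GST-tagged TRβ LBD (5.0 nM) and fluorescein-labeled SRC-2 peptide (200 nM) detected by terbium anti-GST antibody (2 nM). The 520:495 nm emission ratio was normalized to DMSO (0%) and T3 (100%).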

[13] = TOX21_p53_BLA_p4_viability: Viability Assessment in the Tox21 HCT-116 p53 Agonism Beta-lactamase Assay, Phase 4 (AID 2283597);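 further: hits lower the luminescence signal meaning cytotoxicity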
How it was run: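 We seeded HCT116 p53 reporter cells at 4000/well and waited 5 h. We then added compounds in DMSO at a 217-fold dilution and incubated for 16 h. Viability was read as CellTiter-Glo luminescence after 30 min at RT.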

Measured: AC50

Cellular tumor antigen p53 (Homo sapiens), sequence (P04637 whole entry, looked up): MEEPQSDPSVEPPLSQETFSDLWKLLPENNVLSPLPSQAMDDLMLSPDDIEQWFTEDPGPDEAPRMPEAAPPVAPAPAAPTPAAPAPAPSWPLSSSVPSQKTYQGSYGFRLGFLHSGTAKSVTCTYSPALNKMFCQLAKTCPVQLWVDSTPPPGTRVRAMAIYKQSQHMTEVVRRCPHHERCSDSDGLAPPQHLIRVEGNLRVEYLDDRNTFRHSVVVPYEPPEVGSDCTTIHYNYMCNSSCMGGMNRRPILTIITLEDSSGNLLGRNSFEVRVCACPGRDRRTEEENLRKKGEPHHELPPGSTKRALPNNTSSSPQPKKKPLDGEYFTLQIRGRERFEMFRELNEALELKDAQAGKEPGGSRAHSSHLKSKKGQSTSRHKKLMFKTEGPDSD
THRB (gene 7068), sequence (P10828 whole entry, looked up, the tested form may be a part): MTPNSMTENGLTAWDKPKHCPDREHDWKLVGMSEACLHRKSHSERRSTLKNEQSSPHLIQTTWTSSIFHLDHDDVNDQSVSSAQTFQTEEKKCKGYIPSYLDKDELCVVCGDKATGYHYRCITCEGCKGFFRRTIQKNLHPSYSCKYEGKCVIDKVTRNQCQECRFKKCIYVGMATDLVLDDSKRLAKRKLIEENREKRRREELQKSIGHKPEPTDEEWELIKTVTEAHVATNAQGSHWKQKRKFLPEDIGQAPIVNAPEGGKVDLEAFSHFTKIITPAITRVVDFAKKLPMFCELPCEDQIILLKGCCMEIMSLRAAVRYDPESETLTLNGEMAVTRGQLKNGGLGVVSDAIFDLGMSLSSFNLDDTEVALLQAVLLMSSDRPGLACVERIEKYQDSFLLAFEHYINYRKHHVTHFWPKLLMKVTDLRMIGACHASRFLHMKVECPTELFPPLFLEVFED
THRA (gene 7067), sequence (P10827 whole entry, looked up, the tested form may be a part): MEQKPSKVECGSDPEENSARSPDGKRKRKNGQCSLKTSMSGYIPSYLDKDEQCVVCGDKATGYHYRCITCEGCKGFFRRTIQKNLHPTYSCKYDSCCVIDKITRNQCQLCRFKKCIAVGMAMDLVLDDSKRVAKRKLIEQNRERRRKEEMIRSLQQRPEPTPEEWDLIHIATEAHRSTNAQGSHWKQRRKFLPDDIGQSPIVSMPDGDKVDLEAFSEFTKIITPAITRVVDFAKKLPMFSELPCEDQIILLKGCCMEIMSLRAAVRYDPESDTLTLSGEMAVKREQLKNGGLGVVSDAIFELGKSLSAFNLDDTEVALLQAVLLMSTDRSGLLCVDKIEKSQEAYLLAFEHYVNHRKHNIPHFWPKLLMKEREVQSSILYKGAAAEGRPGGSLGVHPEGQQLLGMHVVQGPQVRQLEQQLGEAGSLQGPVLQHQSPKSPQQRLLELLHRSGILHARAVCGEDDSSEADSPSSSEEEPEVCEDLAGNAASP

CCO
inactive: [1] | [2] | [3] | [4] | [5] | [6]

CC(O)[C@@H]1NC(=O)[C@H](Cc2ccccc2)NC(=O)[C@H](C(C)O)NC(=O)[C@H](CCCCN)NC(=O)[C@H](Cc2c[nH]c3ccccc23)NC(=O)[C@H](Cc2ccccc2)NC(=O)[C@H](Cc2ccccc2)NC(=O)[C@H](CC(N)=O)NC(=O)[C@H](CCCCN)NC(=O)[C@@H](NC(=O)CNC(=O)[C@H](C)N)CSSC[C@@H](C(=O)O)NC(=O)[C@H](CO)NC1=O (stereo not given in full)
inactive: [1] | [2] | [3] | [4] | [5] | [6]

COc1cc(OC)c(C(=O)CCCN2CCCC2)c(OC)c1
inactive: [1] | [2] | [3] | [4] | [5] | [7]

CCN(CC)CCNC(=O)c1cc(Cl)c(N)cc1OC
inactive: [1] | [2] | [3] | [4] | [5] | [6]

CC(=O)N(O)CCCCCNC(=O)CCC(=O)N(O)CCCCCNC(=O)CCC(=O)N(O)CCCCCN
inactive: [1] | [2] | [3] | [4] | [6]

CCN(CC)CCC(=O)N1c2ccccc2Sc2ccc(Cl)cc21
inactive: [1] | [2] | [3] | [4] | [8] | [6]

C[C@]12CCC(=O)C[C@@H]1CC[C@@H]1[C@@H]2CC[C@]2(C)C=CC[C@@H]12
inactive: [1] | [2] | [3] | [4] | [5] | [6]

CC(=O)Nc1ccn(C2COC(COC(=O)c3ccccc3)O2)c(=O)n1 (stereo not given)
active: [2] 5.44 µM | [4] 11.7 µM
inactive: [1] | [3] | [8] | [6] | [9] | [10] | [11] | [12]

CCCCCCC(=O)O[C@H]1CC[C@H]2[C@@H]3CCc4cc(O)ccc4[C@H]3CC[C@]12C
inactive: [1] | [2] | [3] | [4] | [5] | [6]

C[N+](C)(CCCCCC[N+](C)(C)C1c2ccccc2-c2ccccc21)C1c2ccccc2-c2ccccc21
inactive: [1] | [2] | [3] | [13]

COc1cc(C(=O)OC(COCCC(C)C)CN2CCOCC2)cc(OC)c1OC (stereo not given)
inactive: [1] | [2] | [3] | [13]

CCCCCC=CCC=CCCCCCCCC(=O)OCC
inactive: [1] | [2] | [3] | [13]

CCc1nccnc1CC
inactive: [1] | [2] | [3] | [4] | [5] | [6]

NCCN1CCNC1=O
inactive: [1] | [2] | [3] | [4] | [5]
